Assay results reported in ChEMBL document CHEMBL1157539, “Thousands of chemical starting points for antimalarial lead identification” (Nature, 2010).

test system: HepG2; assay: GSK_TCMDC: Percent inhibition of human HepG2 cell line. Test compounds present at 10uM.; type: functional

Row | Compound | Inhibition [%]
1 | CN(C)c1ccc(C2c3[nH]cnc3CCN2C(=O)Nc2cccc([N+](=O)[O-])c2)cc1 (stereo not given) | 0
2 | O=C(O)C(F)(F)F.OC1CCCN(Cc2ccc(-c3cccc(-c4nc5cc(F)ccc5[nH]4)c3)cc2)C1 (stereo not given) | 28
3 | CCC(=O)c1cc(C(=O)NCCc2cccc(OC)c2)ccc1OC | 0
4 | CN1CCCN(Cc2ccc(-c3ccc(NC(=O)c4cccc(C#N)c4)cc3)cc2)CC1.O=C(O)C(F)(F)F | 46
5 | O=C(N[C@@H](CC1CCCCC1)C(=O)NCCN1CCCC1)c1ccc(O)c(-c2cccc(C(F)(F)F)c2)c1 | 0
